Results: the supplement of paper PMC10338343
± gives the standard deviation.

Tested on: EfPiwi piRISC loaded with L1MC piRNA (26 nt)
Assay: pre-steady-state target cleavage rate (min^-1); auxiliary factor: 500 nM Ephydatia muelleri Gtsf1; guide: L1MC piRNA 5'p-UAACUAAAUACUAUGCAAGCUGUAGG; MIWI and MILI are mouse PIWI proteins and EfPiwi is from a freshwater sponge; tags in brackets are library labels; higher = faster piRNA-guided slicing of the target
Method: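 Cleave-'n-Seq: a library of target RNAs (target site in constant flanks) at […] was incubated with 1 nM active freshwater sponge Ephydatia fluviatilis Piwi piRISC (synthetic 5'-monophosphorylated piRNA guide) with or without 500 nM EmGtsf1 at 33 °C for 1 min to 16 h. Uncleaved targets were sequenced and the pooled three trials fitted to a burst-and-steady-state model to give the pre-steady-state cleavage rate (min^-1). Sequence is the target site only. Fits with R² ≤ 0 are excluded.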

| Sequence | pre-steady-state target cleavage rate |
| --- | --- |
| UCCUGGAAGAGCUAGCAUAGUAUUUAGUUA | 0.00727 ± 0.0022 |
| UCCUGGAUCAGGUUGCAUAGUAUUUUGUUA | 0.00406 ± 0.0022 |
| UCCUGGUACAGCUUGCAUAGUACUUAGUUA | 0.00275 ± 0.0022 |
| UCCUGGAACAGCUUGCAUAUUAUUUAGUUA | 0.0169 ± 0.0055 |
| UCCUGGAUCAGCUUCGCAUAGUAUUUAGUUA | 0.0389 ± 0.009 |
| UCCUGGAUGUCGAACGUUAGAUUUAGUUA | < 0.0001 |
| UCCUGGAUCAGCUUGCAUAGUAUUUGAGUUA | 0.00696 ± 0.0028 |
| UCCUGGAUGUGCUAUGCAUAGUAUUUAGUUA | 0.0103 ± 0.0036 |
| UCCUCCUACAGCUUGCAUAGUAUUUAGCUA | 0.00335 ± 0.0016 |
| UCCUGGAUGUCCUUGCAUAGUAUUUAGUUA [g2:g19:cont:t1A] | 0.00824 ± 0.003 |
| UCCUCCUACAGCGUGCAUAGUAUUUAGUUA | 0.1 ± 0.026 |
| UCCUGGAUGUGCUUGCAUACUAUUUAGUUA | 0.0112 ± 0.0036 |
| UCCUGGAUGUCGAUGCAUAGUAUUUAGUUUA | 0.00642 ± 0.0029 |
| UCCUGGAUGAGCUUGCAUAGUAAAUAGUUA | 0.00329 ± 0.0025 |
| UCCUGGAACUGCUUGCAUAGUUUUUAGUUA | 0.00498 ± 0.0026 |
| UCCUGGAUGUCCUCGCAUAGUAUUUAGUUA | 0.00388 ± 0.0033 |
| UCCUCCUACAGCUUGCAUAGUAUUUCAGUUA | 0.00437 ± 0.0022 |
| UCCUGCUACACGCUUGCAUAGUAUUUAGUUA | 0.00609 ± 0.0019 |
| UCCUGGUAGAGCUUGCUUAGUAUUUAGUUA | 0.00885 ± 0.0045 |
| UCCUCCUACAUCUUGCAUAGUAUUUAGUUA | 0.0662 ± 0.02 |

| Sequence | pre-steady-state target cleavage rate |
| --- | --- |
| UCCUCCUACAGCUUGCAUUGUAUUUACAAA | 0.00314 ± 0.003 |
| UCCUCCUACAGGUUGCAUAGAAUUUAGUUA | 0.0062 ± 0.0014 |
| UCCUGGAUCAGCUCGCAUAGUAUUUAGUUA | 0.0549 ± 0.013 |
| UCCUGGAUGUCUUUGCAUAGUAUUUAGUUA | 0.00871 ± 0.0039 |
| UCCUGGAACAGCUUGCAUAGAAUUUUGUUA | 0.00229 ± 0.0021 |
| UCCUCCUACAGCUUGCAUAGUAUAAUGAAA | 0.00235 ± 0.0022 |
| UCCUGCUACAGCUUGCAUAGUAAUUUGUUA | 0.00579 ± 0.002 |
| UCCUGGAUCCAGCUUGCAUAGUAUUUAGUUA | 0.126 ± 0.022 |
| UCCUCGUACAGGUUGCAUAGUAUUUAGUUA | 0.0399 ± 0.0088 |
| UCCUGGAUCAAGCUUGCAUAGUAUUUAGUUA | 0.0542 ± 0.012 |
| UCCUGGAUCAGCUUGCAUAGUAUUUAGUAA | 0.00774 ± 0.0024 |
| UCCUGGAUGUGCUUGCAUAGUAUUUAGUAA | 0.00442 ± 0.002 |
| UCCUGCUAGAGCUUGCAUAGUUUUUAGUUA | 0.00419 ± 0.0013 |
| UCCUGCUAGAGCAUGCAUAGUAUUUAGUUA | 0.00618 ± 0.0015 |
| UCCUGCUACACCUUGCUUAGUAUUUAGUUA | 0.00903 ± 0.0035 |
| UCCUGCAACACCUUGCAUAGUAUUUAGUUA | 0.0123 ± 0.0034 |
| UCCUGCUACAGCUUCGCAUAGUAUUUAGUUA | 0.0225 ± 0.0071 |
| UCCUGCUACAGCUUGCAUAGUAUAUAGUUA | 0.00448 ± 0.0019 |
| UCCUGGUAGAGCUAGCAUAGUAUUUAGUUA | 0.00968 ± 0.0033 |
| UCCUGGUAGAGCAUGCAUAGUAUUUAGUUA | 0.0134 ± 0.004 |
